The nature of assay [1]: qHTS assay to identify small molecule antagonists of the estrogen related receptor (ERR) signaling pathway from Tox21 library - cell viability counter screen (AID 1224834). Further: nearly all actives have a fitted effect of over 30% in size. The essentials: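 ERR reporter cells, 2,000 per well, rested 6 h, then exposed to compound in DMSO for 17.5 hours at 37 C. Viability read as fluorescence after 30 min with CellTiter-Fluor.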
Assay [2] concerns the target Luciferin 4-monooxygenase (Photinus pyralis) (UniProt P08659). Description: qHTS assay to identify small molecule inhibitors of firefly luciferase (AID 1224835). Further: nearly all actives have a fitted effect of over 25% in size. Further: potency means the concentration at half of the fitted maximal effect. The essentials: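 Quantitative HTS format; KM concentrations of both substrates. Purified P. pyralis FLuc activity quantified from luminescence images.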
Assay [3] in a line: qHTS assay to identify small molecule agonists of the constitutive androstane receptor (CAR) signaling pathway - cell viability counter screen (AID 1224836). Further: nearly all actives have a fitted effect of over 45% in size. The method, boiled down:
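Viability read-out: CellTiter-Fluor fluorescence after 23 h compound exposure at 37 C/5% CO2 in double-stable HepG2-CYP2B6-hCAR cells, with PK11195 present at 0.75 uM final; compounds tested in 15-point titration.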

A short description of assay [4]: qHTS assay to identify small molecule antagonists of the constitutive androstane receptor (CAR) signaling pathway - cell viability counter screen (AID 1224837). Further: nearly all actives have a fitted effect of over 45% in size. The essentials:
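HepG2 cells stably carrying hCAR and CYP2B6-2.2kb reporter, stimulated with 50 nM CITCO and compounds at 15 concentrations for 23 h at 37 C. Viability measured by CellTiter-Fluor fluorescence.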

The nature of assay [5]: qHTS assay to identify small molecule antagonists of the estrogen related receptor signaling pathway with the pleiotropic PPARgamma coactivator (PGC) from Tox21 10K library - cell viability counter screen (AID 1224840; active means well fitted cell-killing curve with a large enough effect in the repeat runs, not every such curve was filed as active; further: nearly all actives have a fitted effect of over 40% in size). The essentials: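 PGC/ERR cells (2,000/well) plated 6 h, then compound-treated for 17.5 h at 37 C. Viability measured by CellTiter-Fluor fluorescence after 30 min at 37 C, multiplexed with the pathway assay.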

Assay [6] has as its target Thyrotropin receptor (Homo sapiens) (UniProt P16473). The assay can be described thus: qHTS assay to identify small molecule agonists of the thyroid stimulating hormone receptor (TSHR) signaling pathway (AID 1224843; calls by dose curve; further: nearly all actives have a fitted effect of over 45% in size). The essentials: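 Cell line HEK293 with TSHR; density 800/well. Exposure 30 min RT. Readout HTRF cAMP (cAMP-d2/anti-cAMP-cryptate), 1 h RT before reading.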

A short description of assay [7]: qHTS assay to identify small molecule agonists of the hypoxia (HIF-1) signaling pathway - cell viability counter screen (AID 1224844; calls by dose curve; further: nearly all actives have a fitted effect of over 50% in size). The essentials:
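HRE-bla ME-180 cells, 2,000/well in 0.5% dialyzed FBS medium, treated 17 h at 37C with compounds. Viability read in the same wells as the bla reporter, by CellTiter-Glo luminescence after 30 min at room temperature.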

Assay [8] in a line: qHTS assay to identify small molecule agonists of H2AX (AID 1224845; active means well fitted activation curve with a large enough effect in the signal ratio in the repeat runs, not every such curve was filed as active; the % refers to the signal ratio). The method, boiled down:
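Wild-type CHO-K1 cells plated overnight, then exposed 3 hr at 37C to compounds at 15 concentrations (0.76% DMSO). Lysed, then HTRF anti-pH2AX(S139)-cryptate/anti-H2AX-d2 detection after 24 hr at room temperature; emissions 665 and 620 nm.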

The nature of assay [9]: qHTS assay to identify small molecule agonists of the hypoxia (HIF-1) signaling pathway (AID 1224846; active means well fitted activation curve with a large enough effect in the signal ratio in the repeat runs, not every such curve was filed as active; the % refers to the signal ratio). The essentials: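 HRE-bla ME-180 beta-lactamase reporter cells in medium with 0.5% dialyzed FBS, pre-incubated 5 h then exposed to compounds 17 h at 37C, 5% CO2; reporter induction read with CCF4-AM FRET substrate.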
A short description of assay [10]: qHTS assay to identify small molecule agonists of H2AX - cell viability counter screen (AID 1224847; calls by dose curve; further: top concentration of the series differs between compounds; nearly all actives have a fitted effect of over 30% in size). The essentials:
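CHO-K1 wt, 1000 cells/well, o/n 37C; cpds 15 conc, 3 h 37C, 0.76% DMSO; CellTiter-Glo, 30 min RT, luminescence.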

A short description of assay [11]: qHTS RealTime-Glo MT Cell Viability Assay in HepG2 cells - 24 hour (AID 1224867). Further: nearly all actives have a fitted effect of over 50% in size. The method, boiled down:
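Cell number in HepG2 cultures estimated from NanoLuc luminescence generated by metabolic reduction of a prosubstrate by living cells. The homogeneous, nonlytic format allowed repeated reads at 0, 8, 16, 24, 32 and 40 h of compound exposure.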

A short description of assay [12]: qHTS RealTime-Glo MT Cell Viability Assay in HEK293 cells - 32 hour (AID 1224868). Further: nearly all actives have a fitted effect of over 50% in size. Further: potency means the concentration at half of the fitted maximal effect. The essentials:
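Homogeneous bioluminescent viability format in HEK293 cells (600 cells/well). Following 5 h at 37 C/5% CO2, 23 nL compound was pintooled; the signal was measured repeatedly during 40 h incubation.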

A short description of assay [13]: A CellTox Green Cytotoxicity Assay to monitor cytotoxicity in HEK293 cells - 0 hour (AID 1224869). Further: nearly all actives have a fitted effect of over 50% in size. Further: potency means the concentration at half of the fitted maximal effect. The essentials:
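HEK293 cells, 600/well, were preincubated 5 hours and then exposed to compounds at 37 C for up to 40 hours. A cell-impermeant cyanine dye staining dead-cell DNA was read by fluorescence at 0, 8, 16, 24, 32 and 40 h time points.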

A short description of assay [14]: qHTS RealTime-Glo MT Cell Viability Assay in HepG2 cells - 40 hour (AID 1224870). Further: nearly all actives have a fitted effect of over 50% in size. The method, boiled down:
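HepG2 cells mixed with RealTime-Glo MT reagents (NanoLuc plus cell-permeant prosubstrate) were seeded at 600 cells/well, incubated 5 h at 37 C/5% CO2, then pinned with compounds in DMSO; nonlytic luminescence tracked viability during 40 h treatment.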

Assay [15] is described as follows: qHTS assay to identify small molecule antagonists of the estrogen related receptor signaling pathway with the pleiotropic PPARgamma coactivator (PGC) from Tox21 10K library (AID 1224841; call rule not given here). The method, boiled down: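 PGC/ERR cell line, 2,000 cells/well, pre-incubated 6 hours at 37 C, then exposed to compounds for 18 hours at 37 C; luciferase read with One-Glo luminescence after 30 min at room temperature.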

A short description of assay [16]: qHTS assay to identify small molecule agonists of the estrogen related receptor signaling pathway with the pleiotropic PPARgamma coactivator (PGC) from Tox21 10K library (AID 1224842). Further: nearly all actives have a fitted effect of over 15% in size. The essentials: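 PGC/ERR reporter cells (NTP line) were seeded 2,000 per well, rested 6 h at 37 C/5% CO2, then pin-dosed with compounds in DMSO for 18 h at 37 C; luciferase read by One-Glo luminescence after 30 min at room temperature.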

Assay [17] in a line: qHTS assay to identify small molecule antagonists of the estrogen related receptor (ERR) signaling pathway from Tox21 library (AID 1224848). Further: nearly all actives have a fitted effect of over 50% in size. Further: potency means the concentration at half of the fitted maximal effect. The method, boiled down:
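Screening used an ERR reporter line supplied by NTP, exposed for 18 h at 37 C to library compounds delivered in DMSO. Signal was luciferase luminescence developed with ONE-Glo at room temperature for 30 min.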

A short description of assay [18]: qHTS assay to identify small molecule agonists of the estrogen related receptor (ERR) signaling pathway from Tox21 library (AID 1224849; calls by dose curve; further: nearly all actives have a fitted effect of over 15% in size). Conditions: ERR reporter cell line, ONE-Glo luciferase, 18 h; at 42.5 µM (top of the series). The essentials:
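ERR reporter cells (NTP line) pre-incubated 6 hours at 37 C, then exposed to compounds for 18 hours at 37 C. ONE-Glo luciferase luminescence was read after 30 minutes at room temperature.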

In assay [19] the target is Nuclear receptor subfamily 1 group I member 3 (Homo sapiens) (UniProt Q14994). The assay can be described thus: qHTS assay to identify small molecule antagonists of the constitutive androstane receptor (CAR) signaling pathway (AID 1224838). Further: nearly all actives have a fitted effect of over 40% in size. The essentials: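 HepG2 cells stably carrying hCAR and a CYP2B6-2.2kb luciferase reporter, seeded 4 hrs before compound (15 concentrations). Stimulated with 50 nM CITCO for 24 hr at 37 C. ONE-Glo luminescence read after 30 min at room temperature.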

Assay [20] shares this target. The assay can be described thus: qHTS assay to identify small molecule agonists of the constitutive androstane receptor (CAR) signaling pathway (AID 1224839). Further: nearly all actives have a fitted effect of over 15% in size. The method, boiled down: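 Luminescence read-out (ONE-Glo, 30 min, room temperature) from double-stable HepG2-CYP2B6-hCAR cells exposed 24 h to 15-point compound series in presence of 0.75 uM PK11195 final.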

This passage reports Potency and activity change, positive = activation results from PubChem BioAssay (Tox21).

Unmarked numbers belong to inactive results. Inconclusive results are not listed. Active and inactive are the calls of the source. Unless noted, the call rests on the fitted dose curve; in most records, active means well fitted curve in the direction sought with a large enough effect in the repeat runs; inconclusive means weak or mixed curves; inactive means no such curve, though single readings can be large; an effect the other way counts as inactive or inconclusive.
On the % scale 0 is the no-effect control and ±100 the full control effect.

Sequence of Thyrotropin receptor (Homo sapiens) (P16473 whole entry, looked up): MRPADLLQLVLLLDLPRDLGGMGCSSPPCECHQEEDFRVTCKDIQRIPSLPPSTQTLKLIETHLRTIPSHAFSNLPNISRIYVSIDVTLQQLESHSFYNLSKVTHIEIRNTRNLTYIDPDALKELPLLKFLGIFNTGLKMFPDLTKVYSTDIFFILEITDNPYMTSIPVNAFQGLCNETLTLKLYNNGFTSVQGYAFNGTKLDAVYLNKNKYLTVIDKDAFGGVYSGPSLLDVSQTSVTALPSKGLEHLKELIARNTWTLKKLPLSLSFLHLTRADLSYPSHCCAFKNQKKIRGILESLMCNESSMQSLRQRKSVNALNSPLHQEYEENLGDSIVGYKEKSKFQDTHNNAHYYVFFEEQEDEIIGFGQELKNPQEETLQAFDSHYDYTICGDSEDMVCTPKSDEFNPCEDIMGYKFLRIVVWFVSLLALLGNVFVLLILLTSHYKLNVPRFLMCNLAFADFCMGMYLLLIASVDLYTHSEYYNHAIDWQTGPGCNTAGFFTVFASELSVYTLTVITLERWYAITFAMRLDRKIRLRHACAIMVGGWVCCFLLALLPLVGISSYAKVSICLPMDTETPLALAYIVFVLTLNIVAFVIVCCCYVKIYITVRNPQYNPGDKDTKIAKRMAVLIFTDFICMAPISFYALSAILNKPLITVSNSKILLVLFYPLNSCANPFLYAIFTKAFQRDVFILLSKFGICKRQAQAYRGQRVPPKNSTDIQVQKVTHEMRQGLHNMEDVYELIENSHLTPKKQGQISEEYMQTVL
Sequence of Luciferin 4-monooxygenase (Photinus pyralis) (P08659 whole entry, looked up): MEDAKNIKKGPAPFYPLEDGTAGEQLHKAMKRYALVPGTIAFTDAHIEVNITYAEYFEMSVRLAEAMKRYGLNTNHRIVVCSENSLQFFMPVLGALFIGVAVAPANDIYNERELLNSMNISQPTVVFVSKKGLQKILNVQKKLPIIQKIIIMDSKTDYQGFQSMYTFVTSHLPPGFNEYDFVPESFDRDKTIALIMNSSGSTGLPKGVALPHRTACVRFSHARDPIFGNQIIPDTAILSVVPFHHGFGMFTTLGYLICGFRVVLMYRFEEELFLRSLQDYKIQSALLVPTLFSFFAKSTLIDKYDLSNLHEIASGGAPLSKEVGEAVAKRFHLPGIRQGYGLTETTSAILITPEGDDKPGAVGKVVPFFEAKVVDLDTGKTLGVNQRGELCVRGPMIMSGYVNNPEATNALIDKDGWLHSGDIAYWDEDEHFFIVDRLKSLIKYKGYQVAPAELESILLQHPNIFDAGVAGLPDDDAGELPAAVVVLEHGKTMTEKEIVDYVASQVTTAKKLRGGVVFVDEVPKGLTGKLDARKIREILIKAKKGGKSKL
Sequence of Nuclear receptor subfamily 1 group I member 3 (Homo sapiens) (Q14994 whole entry, looked up): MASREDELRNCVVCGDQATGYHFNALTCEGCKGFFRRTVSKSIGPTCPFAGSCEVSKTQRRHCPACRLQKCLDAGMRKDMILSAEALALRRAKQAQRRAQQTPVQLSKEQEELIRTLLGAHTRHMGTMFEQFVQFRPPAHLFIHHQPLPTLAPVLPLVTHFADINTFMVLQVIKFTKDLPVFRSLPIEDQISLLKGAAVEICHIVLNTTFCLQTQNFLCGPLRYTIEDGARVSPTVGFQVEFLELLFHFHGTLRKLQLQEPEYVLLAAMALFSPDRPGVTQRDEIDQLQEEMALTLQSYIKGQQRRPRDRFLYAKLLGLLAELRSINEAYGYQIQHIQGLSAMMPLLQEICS

For `NC(=O)c1cccc([N+](=O)[O-])c1`, the Potency result in assay [1], in assay [2], in [3], in assay [4], in assay [5] and in assay [6] was “inactive” throughout. The Potency result in [7], in assay [8], in assay [9], in [10], in [11] and in assay [12] was “inactive” throughout. Besides, the Potency result in assay [13] and in [14] was “inactive” each time.

Consider `Cc1c(C)c2c(c(C)c1O)CC[C@@](C)(CCC[C@H](C)CCC[C@H](C)CCCC(C)C)O2`, for which the Potency entry in assay [1], in [2], in assay [3], in [4], in [5] and in assay [8] was “inactive” throughout. Also, the Potency result in assay [9], in [11], in [12], in assay [13] and in assay [14] was “inactive” each time.

Consider `Cc1cc(C)c(/C=C2\C(=O)Nc3ccccc32)[nH]1`, for which the Potency result in assay [1], in [3], in [4], in assay [5], in [15] and in [16] was “inactive” in each case. Also, the Potency entry in assay [6], in assay [17], in [11], in [12] and in [14] was “inactive” throughout. Further, the activity change, positive = activation in [18] is 5.59%. Also, the Potency in assay [13] was 10.7 µM (active).

In the case of `CC(C)(C)NSc1nc2ccccc2s1`, in assay [2], the Potency is 18.1 µM (active). In addition, the Potency result in assay [3], in assay [4], in assay [19], in assay [5], in assay [6] and in assay [7] was “inactive” each time. Besides, the Potency result in assay [8], in [9], in assay [10], in assay [11], in assay [12] and in assay [13] was “inactive” throughout. Further, in assay [14], the Potency result is “inactive”.

As to `CCCC1CCC(=O)CC1`, the Potency result in assay [2], in assay [3], in assay [4], in [19], in assay [5] and in assay [8] was “inactive” each time. Further, the Potency result in assay [9], in assay [10], in assay [11], in [12], in assay [13] and in assay [14] was “inactive” in each case.

As for `CCCCCCCCCCC[C@@H](C[C@@H]1OC(=O)[C@H]1CCCCCC)OC(=O)[C@H](CC(C)C)NC=O`, the Potency entry in assay [2], in [3], in assay [4], in assay [19], in [20] and in assay [5] was “inactive” throughout. The Potency entry in assay [6], in [7], in assay [9], in assay [11], in assay [13] and in assay [14] was “inactive” throughout. For the same molecule, the Potency in assay [12] was 9.52 µM (active).

As to `CCO[C@@H]1O[C@H](C(COCc2ccccc2)OCc2ccccc2)[C@H](OCc2ccccc2)[C@H]1O` (stereo partly specified), the Potency entry in assay [2], in [3], in [4], in [20], in assay [16] and in assay [6] was “inactive” each time. In addition, the Potency entry in [8], in assay [11], in [13] and in [14] was “inactive” in each case. Besides, the Potency in assay [17] was 29.8 µM (active). Besides, the activity change, positive = activation in assay [18] was -48%.

On to `O=C(O)Cc1ccccc1Nc1c(Cl)cccc1Cl`, for which the Potency entry in [2], in assay [3], in assay [4], in assay [19], in assay [5] and in assay [6] was “inactive” throughout. Moreover, the Potency result in assay [8], in assay [9], in [10], in assay [11], in assay [12] and in assay [13] was “inactive” each time.
